Reference: PubChem BioAssay AID1578 (Sanford-Burnham Center for Chemical Genomics, 2009)
The campaign covered roughly 290,000 compounds. About 3,000 (1%) were called active. Rule as the data show it: active = inhibition mostly above about 36% (no sharp cut-off); inactive = mostly below about 34%. The list comes from a sample in which actives are over-represented; it also holds similar structures and randomly drawn compounds.

assay: inhibition of NOD1-driven NF-kB reporter – cell-based, luminescence, uHTS, primary screen (AID 1578); details: NOD1-driven NF-kB luciferase reporter cells, at 4 µM, stronger effect = higher value;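 also: HEK-293T reporter cells stimulated with the NOD1 agonist gamma-tri-DAP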

Structure (SMILES)	inhibition
O=C(c1ccc(Cl)c(S(=O)(=O)N2CCCCC2)c1)N1CCCCC1	-30.5% (inactive)
CCOC(=O)CNC(=O)Cc1ccc(Cl)cc1	-9.2% (inactive)
CC(C)C1OC2(C)OC(=N)C1(C#N)C(C#N)(C#N)C2c1ccccc1 (configuration not stated)	78.7% (active)
COc1ccc(-n2cc(CNC3CCN(C)CC3)c(-c3cccc(F)c3)n2)cc1	14.5% (inactive)
O=C(O)c1cccc(NC(=O)c2cccc(S(=O)(=O)N3CCc4ccccc43)c2)c1	29.9% (inactive)
CCOC(=O)c1[nH]c2ccccc2c1NC(C)=O	2.4% (inactive)
COc1ccccc1NC(=O)Nc1ccc2c(c1)nc(C)n2C	-28.8% (inactive)
O=S(=O)(NN1CCOCC1)c1ccc(Cl)s1	-37.6% (inactive)
Cn1ccnc1C(=O)c1ccc(N)cc1	-32.6% (inactive)
CNc1ccccc1C(C)(C)c1cc(-c2cccc(Br)c2)no1	18.9% (inactive)
CNS(=O)(=O)c1cc(N(C)S(=O)(=O)c2ccc(C)cc2)c(C)cc1C	-1.6% (inactive)
CCOC(=O)c1c(C)oc2c1C(=O)c1ccccc1C2=O	-38.5% (inactive)
CCOP(=O)(c1ccc(N(C)C)cc1)C(O)c1ccccc1 (configuration not stated)	-12.2% (inactive)
O=C(Nc1nnc(-c2ccccc2)o1)C1CCCCC1	-11.8% (inactive)
COc1ccc(CNC(=O)CN(Cc2ccc(Cl)cc2)C(=O)c2csnn2)cc1	-9% (inactive)
N#Cc1c(Nc2ccccc2)sc(C(=O)c2ccccc2)c1N	0.9% (inactive)
Cc1ccc(N=Nc2ccc3ccccc3c2O)cc1	19% (inactive)
Cn1c(=S)[nH]c2[nH]c(=O)cnc2c1=O	-2.8% (inactive)
c1ccc2c(c1)CCN(c1ncnc3c1[nH]c1ccccc13)C2	81.6% (inactive)
CCCN1C(=O)/C(=C/c2c(N3CCNC(=O)C3CC(=O)OC)nc3c(C)cccn3c2=O)SC1=S (configuration not stated)	6.9% (inactive)
CC(=O)OC1C2CCC1C([N+]1(C)CCCCC1)CC2 (configuration not stated)	-31.7% (inactive)

Structure (SMILES)	inhibition
CC(C)CC(COCc1cccc(Cl)c1)N1CCN(C(=O)c2ccc(C(F)(F)F)cc2)CCC1=O (configuration not stated)	-7.1% (inactive)
O=C(Nc1ccc(Br)cc1)c1cccc(S(=O)(=O)Nc2cnc3ccccc3c2)c1	48.2% (inactive)
Brc1ccc(CSc2ncn[nH]2)cc1	19% (inactive)
CCCO/N=C1/C(=O)N(c2ccccc2)c2ccccc21	6.1% (inactive)
O=C(c1ccc(S(=O)(=O)Cc2ccccc2Cl)c([N+](=O)[O-])c1)N1CCOCC1	13.5% (inactive)
Cc1cccc(OCC(=O)NNC(=O)CSc2ncc(C#N)c(N)n2)c1	98.2% (active)
O=[N+]([O-])c1cccc(-c2nc(-c3cccs3)c(-c3cccs3)[nH]2)c1	26.4% (inactive)
Cc1ccc(N=Nc2[nH]c3ccccc3c2O)cc1	-16% (inactive)
C=CCN=C1NN=C(c2cc(C)n(CC=C)c2C)CS1	85.5% (active)
CCn1c(=N)n(CC(O)c2ccco2)c2ccccc21 (configuration not stated)	11% (inactive)
CC1CCc2nc(NC(=O)Cc3cccs3)sc2C1 (configuration not stated)	-17.9% (inactive)
COC(=O)C1(C)NC(c2ccccc2C)C2C(=O)N(c3ccc(F)cc3)C(=O)C21 (configuration not stated)	-24.2% (inactive)
NC(=S)N/N=C/c1coc2ccc(Cl)cc2c1=O	9.6% (inactive)
COc1ccc(CN2CCN(Cc3c[nH]c4ccccc34)CC2CCO)cc1C (configuration not stated)	-1.8% (inactive)
COc1cc2c(cc1OC)C(c1ccccc1)N(C(=O)c1ccco1)CC2 (configuration not stated)	3.6% (inactive)
CC1CCc2c(sc3ncn(CC(=O)N=Nc4c(O)[nH]c5ccccc45)c(=O)c23)C1 (configuration not stated)	4% (inactive)
COc1cccc(NC(=O)C2COc3ccccc3O2)c1 (configuration not stated)	104% (active)
COc1ccc(Cl)cc1N/C(N)=N/c1nc(CSc2ccc(C)cc2)cc(=O)[nH]1	-6% (inactive)
Cc1ccc(C(=O)CSc2nnc3ccccn23)c(C)c1	18.8% (inactive)
CCCCC(CC)C(=O)Nc1cc(=O)[nH]c2nc3ccccc3n12 (configuration not stated)	-1.4% (inactive)
c1ccc(CN(Cc2ccccc2)c2ncnc3c2nnn3Cc2ccccc2)cc1	-2.6% (inactive)

Structure (SMILES)	inhibition
c1ccc(C2NCCn3cccc32)cc1 (configuration not stated)	-14.6% (inactive)
COCCn1c(C)cc(C2=NNC(=Nc3ccccc3)SC2)c1C	-63.4% (inactive)
COc1ccc(CNC(=O)Cn2cncn2)cc1OC	-12.9% (inactive)
C(=C\c1ccc2ccccc2n1)/c1ccccc1	0% (inactive)
CC(Cl)C(=O)c1ccc2c(c1)CCN2C(=O)C1CC1 (configuration not stated)	43.8% (inactive)
N#CCc1c(C#N)c(N)nc(N2CCCC(O)C2)c1C#N (configuration not stated)	-18.2% (inactive)
c1coc(C2=NCCc3ccccc32)c1	-18% (inactive)
O=C(N/C(=C/c1ccc(Br)cc1)C(=O)N1CCCC1=O)c1ccco1	63.5% (active)
CC1CCN(CCCNC(=O)c2ccc3c(Cl)c4c(nc3c2)CCCC4)CC1	0.2% (inactive)
Cc1cc(C)nc(SCc2nnc(SCC(=O)Nc3c(C)cccc3C)o2)n1	-14% (inactive)
O=C(CCc1ccccc1)NC(NC(=S)Nc1ccc(Cl)cc1)C(Cl)(Cl)Cl (configuration not stated)	19.9% (inactive)
O=C(NCC1CCCO1)c1ccc(Oc2ccc([N+](=O)[O-])cc2Cl)cc1 (configuration not stated)	13.6% (inactive)
O=C1NC(=S)N/C1=C\c1cccnc1	33.9% (active)
COc1ccc(CCn2c(C)cc(C(=O)CCl)c2C)cc1OC	59.7% (active)
CN1C(=O)C(C)(C)c2cc(S(=O)(=O)NCCc3ccc(Cl)cc3)ccc21	-14.4% (inactive)
NC1=NC(=O)/C(=C\c2cccnc2)S1	53.6% (active)
Cc1c(-c2ccccn2)c(=O)[nH]n1-c1ccc(F)cc1	-25.2% (inactive)
N#CCCn1c(SCC(=O)NCc2ccco2)nc2ccccc21	-13.3% (inactive)
O=C(O)CC1(CC(=O)N2CCN(CCO)CC2)CCCC1	-19.8% (inactive)
COC(=O)Cn1c(=O)c(C(=O)CCl)c(N)n(Cc2ccccc2)c1=O	69.8% (active)
